Experimental data from PubChem BioAssay (EPA / NIEHS).
Records with an inconclusive call do not appear. The source made the active and inactive calls. How the source made its calls, unless noted: active means hit-call score of the fitted dose curve at least 0.9, where 1 is the maximum; inactive means score below 0.9.

Legend:
[1] = CCTE_Shafer_MEA_acute_spike_number: CCTE's Neural Acute Assay for Total Number of Spikes, Shafer Lab (AID 2284008);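 on AC50: curve fitted for decrease in spike count so AC50 reflects inhibitors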
Procedure, shortened: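 Rat cortical cultures, DIV 13/15, 37 C. 40 min baseline rec, cpd 0.03-40 uM, 40 min post-dose rec. Band-pass 300-5000 Hz, spike threshold 8x rms; % change in spike count per well, DMSO neg ctrl, loss-of-signal fit.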

[2] = CCTE_Shafer_MEA_acute_firing_rate_mean: CCTE's Neural Acute Assay for Mean Firing Rate, Shafer Lab (AID 2284009);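 further: analyzed for loss of signal so actives lower firing rate relative to DMSO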
Procedure, shortened: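 Spontaneous spiking of primary rat cortical networks, DIV 13/15, 37 C. Compound 0.03-40 uM, n ≥3 wells; 40 min baseline vs 40 min treated. Endpoint fitted in loss-of-signal direction against DMSO.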

[3] = CCTE_Harrill_HTTr_Viability_MCF7: CCTE's 6-hour Cell Viability Assessment for the High-Throughput Transcriptomics (HTTr) Platform, in MCF-7 cells cultured in DMEM + 10% fetal bovine serum, Harrill Lab (AID 2284010)
Procedure, shortened: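 Eight-point concentration series, six-hour exposure. Propidium iodide exclusion imaged to assess membrane integrity as a cytotoxicity readout; bidirectional fitting was done with DMSO as negative control and activity baseline.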

[4] = CCTE_Harrill_HTTr_Apoptosis_MCF7: CCTE's 6-hour Apoptosis Assessment for the High-Throughput Transcriptomics (HTTr) Platform, in MCF-7 cells cultured in DMEM + 10% fetal bovine serum, Harrill Lab (AID 2284011)
Procedure, shortened: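 Read-out: CellEvent Caspase 3/7 Green signal by high content imaging, gain-of-signal indicating apoptosis. MCF-7 cells, DMEM + 10% FBS, eight-point dilution series, 6 h exposure. Curves fitted bidirectionally relative to DMSO negative control.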

[5] = CCTE_Shafer_MEA_acute_burst_number: CCTE's Neural Acute Assay for Single-Electrode Bursts, Shafer Lab (AID 2284013)
Procedure, shortened: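 Burst totals were derived with adaptive spike detection (8x rms threshold) on filtered signals from rat cortical cultures; change relative to pre-treatment baseline after 40-min compound exposure (0.03-40 uM) was fitted in the negative direction against DMSO.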

[6] = CCTE_Shafer_MEA_acute_burst_duration_mean: CCTE's Neural Acute Assay for Mean Burst Duration, Shafer Lab (AID 2284014);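 further: hits are decreases in mean burst duration relative to DMSO controls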
Procedure, shortened: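 Acute exposure of mature rat cortical networks (DIV 13 or 15) grown on microelectrode arrays to 0.03-40 uM compound. Mean burst duration compared with the 40-min pre-dose baseline over a 40-min post-dose recording at 37 C.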

[7] = CCTE_Shafer_MEA_acute_per_burst_spike_number_mean: CCTE's Neural Acute Assay for Average Number of Spikes Per Burst, Shafer Lab (AID 2284015);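 further: hits are decreases in mean spikes per burst versus baseline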
Procedure, shortened: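 Read-out: percent change in mean spikes per burst, each well's post-exposure 40-min recording versus its own 40-min baseline. Rat cortical cultures, DIV 13 or 15, compounds 0.03-40 uM; DMSO is negative control, loss-of-signal fitting.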

[8] = CCTE_Shafer_MEA_acute_interburst_interval_mean: CCTE's Neural Acute Assay for Mean Interburst Interval, Shafer Lab (AID 2284016);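 further: percent change of mean interburst interval versus each well's own pre-dose baseline; curves fitted for decrease in interburst interval relative to DMSO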
Procedure, shortened: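 Rat cortical cultures, DIV 13/15; 20 min equilibration, 40 min baseline, compound 0.03-40 uM, 40 min re-recording, 37 C. Spikes detected at 8x rms noise (300-5000 Hz band-pass). Endpoint: % change in interburst interval, fitted in loss direction vs DMSO.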

[9] = CCTE_Harrill_HTTr_CellCount_MCF7: CCTE's Cell Proliferation Assessment for the High-Throughput Transcriptomics (HTTr) Platform, Harrill Lab (AID 2284012; active means hit-call score of the fitted dose curve at least 0.9, where 1 is the maximum;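 further: count of Hoechst-stained nuclei per well by high-content imaging in MCF-7 cells; cells exposed to compound for six hours; intended direction is loss of nuclei count meaning fewer cells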)
Procedure, shortened: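 For this full-screen endpoint, MCF-7 cultures received eight compound dilutions for six hours. Well nuclei counts from Hoechst imaging were analyzed relative to DMSO.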

[10] = CCTE_Simmons_MITO_viability: CellTiter-Glo Viability Assessment for CCTE's HepG2 Seahorse XF Respirometric Screening Assay [post-hoc], Simmons Lab (AID 2284007; active means hit-call score of the fitted dose curve at least 0.9, where 1 is the maximum)
Procedure, shortened: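 Post-hoc viability check on the HepG2 respirometry plates: luciferase-based ATP signal measured once, after 90 min compound exposure spanning 125 nM–100 uM final. Activity was referenced to DMSO as baseline.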

Measured: AC50

Cc1cc(C(F)(C(F)(F)F)C(F)(F)F)ccc1NC(=O)c1cccc(I)c1C(=O)NC(C)(C)CS(C)(=O)=O
active: [1] 1680 nM | [2] 1680 nM | [5] 1390 nM | [7] 20700 nM
inactive: [3] | [4] | [6] | [8]

C=CCc1ccccc1O
inactive: [3] | [4]

OCC(c1ccc(Cl)cc1)c1ccc(Cl)cc1
inactive: [3] | [4]

CCCCOC(=O)COC(=O)c1ccccc1C(=O)OCCCC
active: [1] 19.6 nM | [2] 19.6 nM | [5] 10.5 nM
not listed: [10]
inactive: all other assays above

C#C[C@]1(O)CC[C@H]2[C@@H]3CCC4=CC(=O)CC[C@]4(C)[C@H]3CC[C@@]21C
inactive: [3] | [4]

CC(C)[C@@H](Nc1ccc(C(F)(F)F)cc1Cl)C(=O)OC(C#N)c1cccc(Oc2ccccc2)c1 (stereo partly drawn)
inactive: [3] | [4] | [5]
active: [1] 936 nM | [2] 1250 nM | [6] 841 nM | [7] 840 nM | [8] 2120 nM

O=C(O)C1(c2ccc3c(c2)OC[C@H](Cc2ccc(-c4ccccc4)cc2)[C@H]3O)CCCC1
inactive: [10] | [3] | [4] | [9]

OC(Cc1ccccc1Cl)(Cn1[nH]cnc1=S)C1(Cl)CC1 (stereo not drawn)
inactive: [3] | [4]

CCOP(=O)(OCC)OC(=CCl)c1ccc(Cl)cc1Cl
inactive: [3] | [4]

Oc1c(Br)cc(Br)cc1Br
inactive: [3] | [4]

Oc1ccc(Cc2ccc(O)cc2)cc1
active: [1] 4.54 nM | [2] 3.77 nM | [5] 3 nM | [7] 25300 nM
not listed: [10]
inactive: all other assays above

C[C@]12CC[C@@H](O)C[C@@H]1CC[C@@H]1[C@@H]2CC[C@]2(C)C(=O)CC[C@@H]12
inactive: [3] | [4]

CC1CC(=O)O1 (stereo not drawn)
inactive: [3] | [4]

N#Cc1cccnc1
not listed: [9] | [10]
inactive: all other assays above

CS(=O)(=O)c1ccc(C(=O)C2C(=O)CCCC2=O)c(Cl)c1COCC(F)(F)F
not listed: [10]
inactive: all other assays above

Cc1ccccc1OP(=O)(Oc1ccccc1C)Oc1ccccc1C
inactive: [2] | [5]
active: [1] 25400 nM | [6] 21700 nM | [7] 27800 nM | [8] 23500 nM

CCCCCCCCCCCCc1cccc(S(=O)(=O)O)c1
not listed: [9] | [10]
inactive: all other assays above

CC1(C)[C@H](C(=O)O[C@H](C#N)c2cccc(Oc3ccccc3)c2)[C@@H]1/C=C(\Cl)C(F)(F)F
inactive: [3] | [4] | [9] | [5]
active: [1] 1180 nM | [2] 1180 nM | [6] 761 nM | [7] 679 nM | [8] 1290 nM

O=C(Cc1ccccc1)OCCc1ccccc1
active: [1] 3 nM | [2] 3 nM
not listed: [10]
inactive: all other assays above

CN(C)C(=S)S
not listed: [9] | [10]
inactive: all other assays above

CCCCCCCCCCCCCCC(Br)C(=O)O (stereo not drawn)
inactive: [3] | [4]

CCCSP(=S)(OCC)Oc1ccc(SC)cc1 (stereo not drawn)
inactive: [3] | [4]

CC(C)(C)c1ccccc1O
active: [1] 4820 nM | [2] 4870 nM
not listed: [10]
inactive: all other assays above

CN(N=O)C(N)=O
inactive: [3] | [4]

Clc1cccc(Cl)c1Cl
not listed: [10]
inactive: all other assays above

CCOP(=S)(OCC)Oc1ccc(Cl)cc1Cl
inactive: [3] | [4]

OCCCCO
not listed: [9] | [10]
inactive: all other assays above

Oc1c(Cl)cc(Cl)cc1Cl
inactive: [10] | [3] | [4] | [9]

CCN(N=O)C(N)=O
inactive: [3] | [4]

O=C(N[C@H]1CN2CCC1CC2)c1ccc2c(c1)OCCO2
inactive: [3] | [4]

Oc1cc(Cl)c(Cl)cc1Cl
active: [1] 36300 nM | [2] 34200 nM
inactive: all other assays above
